Test results as given in PubChem BioAssay AID689 (Sanford-Burnham Center for Chemical Genomics, 2007).
The campaign covered roughly 62,000 compounds. About 80 (0.1%) were called active. The rule behind the calls is not given here. The list is a sample of the results. Potency and affinity values are given separately.

What follows are molecules tested against Ephrin type-A receptor 4 (Mus musculus) (UniProt Q03137) (assay: inhibitors of EphA4 binding to KYL peptide, primary screen, biochemical, colorimetric, mouse EphA4 (AID 689)). Settings: EphA4-AP binding to KYL peptide, pNPP A405, at 10 µM, active compounds read high.
Sequence of Ephrin type-A receptor 4 (Mus musculus) (Q03137 whole entry, looked up): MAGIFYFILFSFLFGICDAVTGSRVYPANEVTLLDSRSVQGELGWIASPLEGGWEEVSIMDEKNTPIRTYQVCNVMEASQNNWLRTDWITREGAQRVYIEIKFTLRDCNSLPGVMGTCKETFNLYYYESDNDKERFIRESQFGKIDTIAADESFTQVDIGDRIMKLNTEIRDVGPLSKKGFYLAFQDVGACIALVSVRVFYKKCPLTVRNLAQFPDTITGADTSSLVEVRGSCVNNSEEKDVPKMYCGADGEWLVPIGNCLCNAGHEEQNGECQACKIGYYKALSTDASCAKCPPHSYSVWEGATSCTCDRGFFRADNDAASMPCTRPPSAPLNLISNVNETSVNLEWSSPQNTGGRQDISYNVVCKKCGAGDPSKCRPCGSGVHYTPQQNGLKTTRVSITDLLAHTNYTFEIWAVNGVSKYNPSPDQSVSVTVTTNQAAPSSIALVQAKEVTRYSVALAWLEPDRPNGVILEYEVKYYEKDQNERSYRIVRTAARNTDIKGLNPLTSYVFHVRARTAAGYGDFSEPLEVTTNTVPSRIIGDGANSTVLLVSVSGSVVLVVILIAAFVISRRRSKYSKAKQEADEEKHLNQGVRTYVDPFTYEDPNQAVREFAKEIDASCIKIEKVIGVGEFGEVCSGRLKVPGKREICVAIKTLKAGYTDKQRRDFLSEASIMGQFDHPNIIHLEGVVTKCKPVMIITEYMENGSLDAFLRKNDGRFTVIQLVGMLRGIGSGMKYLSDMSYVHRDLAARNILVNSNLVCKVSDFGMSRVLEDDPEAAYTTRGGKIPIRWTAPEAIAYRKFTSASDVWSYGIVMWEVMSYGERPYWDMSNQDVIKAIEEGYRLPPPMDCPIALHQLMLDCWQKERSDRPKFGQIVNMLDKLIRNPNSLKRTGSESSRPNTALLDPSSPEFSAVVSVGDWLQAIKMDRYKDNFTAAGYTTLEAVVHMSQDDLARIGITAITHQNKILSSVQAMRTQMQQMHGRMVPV

inhibition, inactive:
O=C(NC1CCCCCCC1)C1CCCN(S(=O)(=O)c2cnc[nH]2)C1 (stereo not given) -3.1%, COc1ccc(C)cc1NC(=O)C1CC(=O)N(Cc2ccco2)C1 (stereo not given) -16.4%, O=C1CCCC2=C1C(c1ccco1)Nc1ccc(C(=O)c3ccccc3)cc1N2 (stereo not given) -4.7%, O=C1CCCC2=C1C(c1cccs1)Nc1ccc3ncccc3c12 (stereo not given) -5.1%, CC1(C)N=C(c2ccc(Cl)cc2Cl)C(=O)N1 -8.8%, CCOc1ccccc1NC(=S)N1CCC(NC(=O)NC23CC4CC(CC(C4)C2)C3)CC1 -4.6%, O=C(c1ccc2c(c1)OCO2)N1CCC(CN2C(=O)c3cccc4cccc(c34)C2=O)CC1 -13.5% [this sample at 5 µg/mL], Cc1ccc2nc(NC3=NCN(Cc4ccccc4)CN3)nc(C)c2c1 1.1%, O=C1/C(=C\c2ccc(-c3ccccc3Cl)o2)SC(=S)N1Cc1ccccc1 18.2% [this sample at 5 µg/mL], CN1C(=O)/C(=C2\SC(=S)N(CC3CCCO3)C2=O)c2ccccc21 (stereo not given) -3.2%, Cc1ccccc1OCC(=O)Nc1ccc2c(c1)Cc1ccccc1-2 -9.2%, Cc1c(NC(=S)N/N=C/c2ccc(O)cc2)c(=O)n(-c2ccccc2)n1C -1.6%, Cc1c(NC(=O)CC(=O)Nc2c(C)n(C)n(-c3ccccc3)c2=O)c(=O)n(-c2ccccc2)n1C 0.3%, COc1ccccc1-c1nnc2n1N=C(c1ccc(O)c(O)c1)CS2 -9.2%, COc1cc(/C=c2\sc3nc4ccccc4n3c2=O)ccc1OS(=O)(=O)c1ccccc1 10.7% [this sample at 5 µg/mL], COc1cc(/C=c2\sc3nc4ccccc4n3c2=O)ccc1OCCOc1ccccc1 -2.3% [this sample at 5 µg/mL], COCCNC(=O)CN(C(=O)CCC(=O)Nc1nccs1)c1ccccc1OC -10.3%, CCN1C(=O)/C(=C/C=C2/SCCN2C)SC1=S -7.6%, CN1/C(=C\C=Nc2ccccc2)C(C)(C)c2ccccc21 4%, CN1/C(=C\C=[N+](C)c2ccccc2)C(C)(C)c2ccccc21 -36.4%, CCN1C(=O)/C(=C\c2cccc(C)c2)SC1=S -1.5% [this sample at 5 µg/mL], COc1ccc(C(=O)NCCCn2ccnc2)cc1 3%, O=C(Nc1ccccc1)N1CCC(C(=O)N2CCN(S(=O)(=O)c3cccc(F)c3)CC2)CC1 -6.6%, COc1ccc(OC)c(NC(=O)CN(c2ccccc2)S(=O)(=O)c2ccccc2[N+](=O)[O-])c1 -12.2% [this sample at 5 µg/mL], CCOC(=O)C1CCCN(C(=O)COc2ccccc2O)C1 (stereo not given) -0.6%, COCCN(Cc1cc2cc3c(cc2nc1Cl)OCO3)C(=O)Nc1ccccc1OC -13.8%, CCN(CC)CCCN(Cc1cc2cc3c(cc2[nH]c1=O)OCCO3)C(=O)Nc1ccc(F)cc1 9.2%, Cc1ccc(-n2ncnc2-c2cccc(Cl)c2)cc1Cl 0.3% [this sample at 5 µg/mL], COc1ccccc1-c1c(C(F)(F)F)oc2c(CN3CCCC3)c(O)ccc2c1=O -1.3% [this sample at 5 µg/mL], O=C1SC(c2ccccc2)=N/C1=C/c1ccco1 -12.4%, CCCSC1=N/C(=C\c2ccsc2)C(=O)S1 -0.1%, COc1ccc(-c2nnc3n2N=C(C)CS3)cc1OC -3.7%, CCC(CC)COC(=O)C(C#N)c1nc2ccccc2nc1N1CCOCC1 (stereo not given) 48.9%, CC1CCN(c2nc3ccccc3nc2C(C#N)C(=O)OC2CCCCC2)CC1 (stereo not given) 42.2%, N#CC(C(=O)OC1CCCCC1)c1nc2ccccc2nc1N1CCOCC1 (stereo not given) -17.3%, COCCOC(=O)C(C#N)c1nc2ccccc2nc1N1CCCC1 (stereo not given) 20.7%, C=CCN1C(=O)[C@]2(c3ccccc31)C1CCCC=C1C(C#N)=C(N)C2(C#N)C#N (stereo not given in full) -6.6%, CC(=O)Nc1ccc(S(=O)(=O)N2CCN(C34CC5CC(CC(C5)C3)C4)CC2)cc1 -1.8%, COc1ccc(C(CC(=O)Nc2ccc(F)cc2)c2ccccc2)cc1 (stereo not given) -16.8%, O=C(CSc1nnc(-c2ccc(S(=O)(=O)N3CCOCC3)cc2)o1)c1ccccc1F -15.3%, CCOC(=O)c1c(NC(C)=O)sc2c1CCCNC2=O 12.2%, CCCCC(=O)Nc1sc2c(c1C(=O)OCC)CCC(C=O)=C2Cl -6.4%, CC(C)OP(=O)(c1ccc(N(C)C)cc1)C(O)c1ccncc1 (stereo not given) -19.9%, COc1ccc(N2CCN(C(=O)c3csc4ccccc34)CC2)cc1 -8.7%, Cc1ccc(S(=O)(=O)N(Cc2ccccc2)c2ccccc2C(=O)NCc2ccc(Cl)cc2)cc1 22% [this sample at 5 µg/mL], COc1cc(C(=O)N2CCCN(c3nc4cc(C)ccc4cc3C#N)CC2)cc(OC)c1OC 1.5%, Cc1ccc2cc(C#N)c(N3CCCN(C(=O)C4CCCO4)CC3)nc2c1 (stereo not given) 2.7%, CCOc1ccc2oc(C)c(C(=O)OC(C)C)c2c1 -14.8% [this sample at 5 µg/mL], O=S(=O)(c1ccc(Cl)cc1)N1CCN(c2ccccn2)CC1 11% [this sample at 5 µg/mL], Cc1cc([N+](=O)[O-])nn1CC(=O)NNC(=S)Nc1ccc(Cl)cc1 -10.8%, COc1ccc(N2Cc3cccc(C(=O)N4CCOCC4)c3C2=O)cc1 7.2%, COc1ccc(N2Cc3cccc(C(=O)N4CCN(C(=O)c5ccco5)CC4)c3C2=O)cc1 11.2%, Cn1c(SCC(=O)N2CCOCC2)nc2cccnc21 2.2%, CCOC(=O)CSc1nnc(-c2ccc(Br)cc2)o1 5.7% [this sample at 5 µg/mL], O=C(OCc1ccccc1)Sc1nnc(-c2ccc(Br)cc2)o1 -5.7% [this sample at 5 µg/mL], Cc1cc2c(ccc3[nH]onc32)n1 16.7%, CC1=NN(c2ccccc2)C(=O)/C1=C/c1cc2cc(C)ccc2nc1N1CCCCC1 5.3%, Cc1ccc(C2=N/C(=C\N3CCCCC3)C(=O)O2)cc1 -3.3%, CN(C)/C(CN1CCOCC1)=C1\N=C(c2ccccc2)OC1=O -14%, O=C1OC(c2ccccc2)=N/C1=C\N1CCCCC1 -17.4%, CCn1c(SCC(=O)OC(C)C)nnc1-c1cccc(Cl)c1 -13.7%, C=CCNC(=O)c1ccc(N2C(=O)c3ccccc3C2=O)cc1 -9.3% [this sample at 5 µg/mL], CCOC(=O)N1CCN(C(=O)CSCc2nc(-c3ccccc3C)oc2C)CC1 7.2%, CCOc1ccc(N(CC(=O)Nc2ccc3c(c2)OCCO3)S(=O)(=O)c2c(C)noc2C)cc1 -0.5%, O=C(C/C=N\OCc1c(Cl)cccc1Cl)Oc1ccc(Cl)cc1Cl -11.4%, Nc1ccc2c(c1)C(=O)C(=O)c1ccccc1-2 -16.9%, Nc1ccc(NC(=O)c2ccccc2)c2c1C(=O)c1ccccc1C2=O -5.6%, CC1CN(CC(=O)N2CCc3[nH]c4ccccc4c3C2)CC(C)O1 (stereo not given) -14.2%, CC(N=c1ccccn1C(=O)Nc1ccc(Cl)cc1)c1ccco1 (stereo not given) 6.6%, Oc1oc(-c2ccccc2)nc1C=Nc1ccccc1 1%, CN(C)c1ccc(N=Cc2nc(-c3ccccc3)oc2O)cc1 -7.6%, COc1ccc(C2C(C(=O)OCC(=O)N3CCCCC3)CCC(=O)N2c2ccc(OC)cc2)cc1 (stereo not given) -9.6%, COc1cc(NC(=O)c2ccc(NS(=O)(=O)c3c(C)noc3C)cc2)cc(OC)c1 -7.5%, Cc1ccccc1NC(=O)CSc1nnc(-c2ccco2)c(-c2ccco2)n1 32.3%, O=C(CSc1nnc(-c2ccco2)c(-c2ccco2)n1)Nc1ccccc1 41.7%, CS(=O)(=O)N1CCN(Cc2ccc(Cl)cc2)CC1 -10.7% [this sample at 5 µg/mL], CC(C(=O)O)N1C(=O)/C(=C/c2ccc([N+](=O)[O-])cc2)SC1=S (stereo not given) 3.4% [this sample at 5 µg/mL], CC(C)C(C(=O)O)N1C(=O)/C(=C/c2ccc3c(c2)OCO3)SC1=S (stereo not given) -2% [this sample at 5 µg/mL], CC(C(=O)O)N1C(=O)/C(=C/c2ccc3c(c2)OCO3)SC1=S (stereo not given) 0.6% [this sample at 5 µg/mL], CC(C)CN1C(=O)/C(=C/c2ccco2)SC1=S 30.2% [this sample at 5 µg/mL], CCOC(=O)C1CCN(CCC(=O)Nc2cccc(Cl)c2)CC1 -3.9%, COc1ccc(Cc2nnc(NC(=O)c3cccs3)s2)cc1 -1.1%, O=C(Cc1cccs1)Nc1nnc(Cc2ccc(F)cc2)s1 -11.3%, O=C(NCCCN1CCOCC1)c1cccc(Cl)c1 -2.3% [this sample at 5 µg/mL], O=C(COc1ccc(Cl)cc1Cl)Nc1ccc(NC(=O)COc2ccc(Cl)cc2Cl)cc1 -4.1% [this sample at 5 µg/mL]
